EBV gp42 block: Epstein-Barr virus gp42 inhibitors, primary screen, biochemical, uHTS, fluorescence polarization; inhibition, % (tested at 21.74 µM); Fluorescence polarization binding assay, mP read-out; Glycoprotein 42 (Epstein-Barr virus (strain AG876)), Q1HVG2; 220,000 compounds, 0.42% hits; in the data active means inhibition above about 50%
Target sequence (Q1HVG2 whole entry, looked up): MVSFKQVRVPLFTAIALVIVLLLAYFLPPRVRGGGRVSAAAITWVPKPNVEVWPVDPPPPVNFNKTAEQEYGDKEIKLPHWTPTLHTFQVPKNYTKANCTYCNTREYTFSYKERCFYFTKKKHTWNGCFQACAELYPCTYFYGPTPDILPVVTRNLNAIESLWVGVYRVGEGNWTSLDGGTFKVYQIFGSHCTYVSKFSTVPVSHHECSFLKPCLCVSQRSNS
MEX-5 binding: MEX-5 zinc finger RNA-binding disruptors – biochemical, C. elegans, fluorescence polarization, MLPCN library, primary screen; Zinc finger protein mex-5 (Caenorhabditis elegans), Q9XUB2; AID 1832, 2009; activity score (negative = inhibition of binding), % at 10 µM; 300,000 compounds, 0.38% hits; MEX-5/FITC-TCR2 RNA binding; active compounds read low;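 active means inhibition past about -25% in most replicates, and total fluorescence under double the plate's negative control median, limit read from the data; inconclusive means replicates evenly split on the limit, or fluorescence at least double controls; inactive means too little inhibition in most replicates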;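 further: 0% = DMSO and -100% = 5 µM competing unlabeled TCR2 RNA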
E coli Lon inh: inhibitors of E. coli Lon protease, primary screen, biochemical, fluorescence polarization; P0A9M0; purified E. coli Lon protease; inhibition, % at 7.94 µM; 360,000 compounds, 0.42% hits; AID 602123, 2011; in the data active means inhibition above about 13%, passing the limit was not always enough;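 further: 0% = enzyme with probe and DMSO and 100% = no enzyme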
GLD-1 TGE inh: GLD-1/TGE RNA complex disruptors, primary screen, biochemical, fluorescence polarization; Female germline-specific tumor suppressor gld-1 (Caenorhabditis elegans), Q17339; purified GLD-1 + fluorescein TGE RNA; inhibition, % at 5.96 µM; 320,000 compounds, 0.44% hits;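 active means percent inhibition above a per-plate cutoff, the plate mean of test compounds plus 3 SD, cut at about 30% in these data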;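 further: 0% = DMSO wells with GLD-1 and probe and 100% = wells lacking GLD-1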
MCL1 BIM primary: inhibitors of MCL1 binding to BIM-BH3, primary screen, biochemical, fluorescence polarization; inhibition, % at 10.9 µM; Induced myeloid leukemia cell differentiation protein Mcl-1 (Homo sapiens), Q07820; GST-MCL1 / FITC-Bim-BH3 fluorescence polarization; 320,000 compounds, 0.68% hits;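 active means inhibition above the mean inhibition of all tested compounds plus 3 SD, set per campaign, cut at about 40% in these data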;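 further: 0% = DMSO wells and 100% = unlabeled Bim-BH3 peptide control; higher means more loss of mP so more displacement of Bim peptide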
BCLXL inh: inhibitors of human Bcl-xL, primary screen, biochemical, fluorescence polarization, HTS. Bcl-2-like protein 1 (Homo sapiens), Q07817. GST-Bcl-xL / FITC-Bim BH3 peptide fluorescence polarization. inhibition, % at 10.9 µM. 320,000 compounds, 0.7% hits. AID 2129, 2009;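 active means inhibition above the mean of all tested compounds plus 3 SD, cutoff set per campaign, cut at about 30% in these data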;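 further: 0% = DMSO wells and 100% = unlabeled Bim-BH3 peptide competitor; inhibitors lower millipolarization by displacing the labeled peptide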
Target sequence (Q07817 whole entry, looked up): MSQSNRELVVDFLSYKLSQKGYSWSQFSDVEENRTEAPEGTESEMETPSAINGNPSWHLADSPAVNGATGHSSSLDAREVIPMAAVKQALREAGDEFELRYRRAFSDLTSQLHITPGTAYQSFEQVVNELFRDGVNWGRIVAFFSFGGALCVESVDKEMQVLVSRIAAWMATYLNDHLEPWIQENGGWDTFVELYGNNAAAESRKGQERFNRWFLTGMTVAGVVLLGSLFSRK
Numbers without * were called inactive; u = inconclusive; x = no result given. Most compounds without a hit are left out; they make up all but 1.4% or so of the library.

SMILES	EBV gp42 block	MEX-5 binding	E coli Lon inh	GLD-1 TGE inh	MCL1 BIM primary	BCLXL inh
Cc1ccc(N(C)S(=O)(=O)c2c(C)noc2/C=C/N(C)C)cc1	x	-30*	-30	-10	-35	-23
Cc1nc(NC(=O)c2ccccc2)sc1-c1csc(Nc2ccc(C(=O)O)cc2)n1	71*	-3	-9	x	x	x
Cc1ccc(/C=C(\C#N)C(=O)Nc2c(C)cccc2C)s1	-48	-46*	-34	-32	-42	-29
Cc1ccc(-c2nnc(Nc3ccc(CC(N)=O)cc3)c3ccccc23)cc1S(N)(=O)=O	x	-32*	-9	7	5	9
O=C(O)c1ccccc1NS(=O)(=O)c1ccc(NNC(=S)Nc2ccc(OC(F)F)cc2)c([N+](=O)[O-])c1	19	-42*	-4	x	x	x
O=C(COC(=O)C1CC1)Nc1ncc(C(F)(F)F)cc1Cl	-18	-7	8	26	26	32*
CC(C)C1N(C(=O)N2CCOCC2)CCN1S(=O)(=O)c1ccccc1 (centres undefined)	x	0	13	1	2	0
COc1ccc(Nc2ncccc2C(=O)NCc2ccccc2)cc1	-17	1	-8	2	2	1
CC[C@@]1(O)C(=O)OCc2c1cc1n(c2=O)Cc2cc3c(N)cccc3nc2-1	-4	-4	0	-3	16	7
Cc1ccc(S(=O)(=O)NCCC(=O)NNc2c(F)c(F)cc(F)c2F)cc1	x	x	0	1	x	x
COc1cccc2c1C(=N)c1c(O)c3c(c(O)c1C2=O)CC(O)(C(C)=O)CC3OC1CC(N)C(O)C(C)O1 (centres undefined)	x	x	39	x	x	x
CC(=O)Oc1ccc(C(=O)[C@H]2[C@H]3C(=O)N(c4ccc(C)cc4)C(=O)[C@H]3[C@@H]3C=CC=NN32)cc1	-12	8	-2	38*	25	29
COc1ccc(C(=O)Nc2ccc(NC(=O)C3CC3)nc2)cc1	x	0	-11	4	-1	4
CN(C)c1ccc(CC2C(=O)Nc3ccccc32)cc1 (centres undefined)	-4	-6	17	21	34	46*
COc1ccc(NC(=O)N(CCc2ccccc2)Cc2cc3c(C)cc(C)cc3[nH]c2=O)cc1	59*	0	-12	3	0	0
CC(C(=O)Nc1cccnc1)N1C(=O)C2C3C=CC(C3)C2C1=O (centres undefined)	0	0	-1	-4	6	89*
Oc1ccc(Nc2nc(-c3ccccc3O)nc3ccccc23)cc1	x	-2	2	x	x	x
O=C(Cn1cncc1-c1ccc([N+](=O)[O-])cc1)Nc1ccccc1F	4	-2	5	33*	0	1
Cc1nnc(N2C(=O)C(O)=C(C(=O)c3ccco3)C2c2ccc(C(C)(C)C)cc2)s1 (centres undefined)	40	-5	-8	32*	31	33*
Cc1occc1C(=O)N/N=C/C1=C(N2CCOCC2)C(=C\c2ccc(Cl)cc2Cl)/CC1	-17	-54*	-8	9	0	-2
Nc1ccc(-c2nc3ccc(C(=O)O)cc3s2)cc1	99*	-3	-6	1	12	7
CCN(C(=O)CSc1nnc(C2CC2)n1-c1ccccc1)C1CCS(=O)(=O)C1 (centres undefined)	x	x	-4	3	-2	0
CC1(CCl)N([O-])C2=C(CCCC2)[N+]1=O (centres undefined)	-30	-36*	0	3	1	7
NC(=O)/C(=C/c1ccco1)NC(=O)c1ccc(Br)o1	x	-14	-12	24	40*	39*
O=C1NC(=O)/C(=C/c2ccc(-c3cc(C(=O)O)ccc3Cl)o2)S1	x	-9	-10	3	42*	21
SMILES	EBV gp42 block	MEX-5 binding	E coli Lon inh	GLD-1 TGE inh	MCL1 BIM primary	BCLXL inh
Cc1nc2ccccc2c2oc(C(=O)Nc3ccc4c(c3)OCCO4)cc12	-12	-28*	0	6	-6	6
CCN(CC)CCCNC(=O)CCC(=O)NNc1nc2ccccc2c2nc(C)nn12	-6	-54*	3	1	8	6
CC(C)N=c1scc(-c2ccco2)n1/N=C/c1ccc(O)c(O)c1	-3	x	3	2	27	4
CCn1c2ccccc2c2cc(NC(=O)CNCc3ccccc3OC)ccc21	x	-2	3	6	2	4
O=[N+]([O-])c1ccc(N=Nc2ncc[nH]2)cc1	x	-32*	-20	x	x	x
N=c1oc2cc(O)ccc2cc1C(=O)Nc1nc2ccccc2s1	54*	-11	-148	-30	-24	0
O=C1c2cccc3c(N4CCCCC4)ccc(c23)C(=O)N1c1cccc(O)c1	25	14	-134	8	0	34*
CCOC(=O)c1c2ccc(OCC(=O)N/N=C/c3ccc(C)cc3)cc2n2ccccc12	43	-29*	3	5	4	8
COc1ccc(CCN2C(=NC(=O)C(C)C)SC3CS(=O)(=O)CC32)cc1OC (centres undefined)	-14	0	3	9	1	1
O=C(NC1CCCc2c1cnn2-c1ccc(F)cc1F)c1ccccn1 (centres undefined)	-9	0	-12	-5	-4	31*
O=C(NCC1CCCO1)C1CCN(S(=O)(=O)Cc2ccccc2)CC1 (centres undefined)	6	2	0	151*	-1	2
O=C(/C(=C(\[O-])c1ccccc1)[n+]1ccc2ccccc2c1)c1ccccc1	74*	-11	-59	-10	-11	3
O=C(O)COc1ccccc1C(Nc1cccnc1)c1cc(Cl)c2cccnc2c1O (centres undefined)	-9	-59*	13	x	x	x
Oc1ccc(C2C=C(c3ccc(F)cc3)Nc3ncnn32)cc1 (centres undefined)	17	-9	14	x	x	x
O=C(CN1C(=O)c2ccccc2C1=O)Nc1cc(C(=O)O)cc(C(=O)O)c1	x	-1	7	64*	7	6
CCN1CCN(CC(=O)Nc2cc(S(=O)(=O)N3CCCCC3)ccc2Cl)CC1	x	x	-5	-5	x	x
Cc1cc(C(=O)OCC(=O)NC2(C#N)CCCCC2)c(C)o1	x	x	1	7	-2	2
Cc1ccc(S(=O)(=O)NCC(=O)NCCc2c[nH]c3ccccc23)cc1C	x	-7	-5	-7	0	4
COCc1cc(=O)n2[nH]c(SCc3ccccc3)nc2n1	-17	-2	4	-2	7	31*

Compound activity (PubChem)
